Assay outcomes deposited in PubChem BioAssay by several laboratories.
Mtb BioA inh = M. tuberculosis BioA enzyme inhibitors, primary screen, biochemical, plate reader, single point, HTS; inhibition, % at 9.99 µM; 7,8-diaminopelargonic acid synthase BioA (Mycobacterium tuberculosis); 0.096% of 360,000 active; purified M. tuberculosis BioA enzyme; in the data active means inhibition above about 40%
FadD28 FP inh = inhibitors of FadD28 bisubstrate probe binding, primary screen, biochemical, fluorescence polarization, single point; Mycobacterium tuberculosis FadD28 fatty-acid-AMP ligase; inhibition, % at 12.5 µM; 0.22% of 360,000 active; AID 588549, 2011; in the data active means inhibition above about 8.5%, passing the limit was not always enough
Rv3671c inh = Rv3671c serine protease inhibitors, primary screen, biochemical, fluorescence polarization, M. tuberculosis H37Rv; P9WHR9; inhibition, % at 5.96 µM; 0.048% of 320,000 active; in the data active means inhibition above about 38%;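 further: extracellular domain of Rv3671c used as enzyme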
Target sequence (P9WHR9 whole entry, looked up, the tested form may be a part): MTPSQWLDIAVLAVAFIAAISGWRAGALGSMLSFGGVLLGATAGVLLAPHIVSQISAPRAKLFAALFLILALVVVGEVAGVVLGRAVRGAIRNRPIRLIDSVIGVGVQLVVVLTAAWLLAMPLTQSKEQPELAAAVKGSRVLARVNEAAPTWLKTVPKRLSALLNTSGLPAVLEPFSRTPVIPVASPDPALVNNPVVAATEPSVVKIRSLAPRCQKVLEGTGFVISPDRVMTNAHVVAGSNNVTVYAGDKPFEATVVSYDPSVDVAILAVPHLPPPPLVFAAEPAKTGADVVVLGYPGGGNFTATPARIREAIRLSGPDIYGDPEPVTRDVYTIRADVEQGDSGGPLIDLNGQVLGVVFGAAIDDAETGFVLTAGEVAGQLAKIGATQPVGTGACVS
Mtb UGM inh = M. tuberculosis UGM enzyme inhibitors, primary screen, biochemical, fluorescence polarization, single point. inhibition, % at 10 µM. AID 504406, 2011. UDP-galactopyranose mutase (Mycobacterium tuberculosis (strain ATCC 25618 / H37Rv)), …. 0.06% of 320,000 active. purified UGM, fluorescence polarization probe displacement; in the data active means inhibition above about 10%, passing the limit was not always enough
TcdB inh = TcdB glycohydrolase inhibitors, primary screen, biochemical, single point, plate reader; Toxin B (Clostridioides difficile), P18177; TcdB glycohydrolase enzymatic assay; inhibition, % at 9.99 µM; 0.24% of 350,000 active; AID 652162, 2013; in the data active means inhibition above about 10%
RecA splice inh = Mtb RecA intein splicing inhibitors, primary screen, biochemical, fluorescence, HTS. Protein RecA (Mycobacterium tuberculosis (strain ATCC 25618 / H37Rv)), P9WHJ3. cell-free RecA intein splicing. inhibition, % (no concentration beside the values). 0.75% of 290,000 active. AID 2221, 2009; in the data active means inhibition above about 30%
Hits are given with their value; i = inactive; nt = not tested or not shown. Most compounds without a hit are left out; they make up all but 0.97% or so of the library.

SMILES	Mtb BioA inh	FadD28 FP inh	Rv3671c inh	Mtb UGM inh	TcdB inh	RecA splice inh
N#CCn1c(CCl)nc2ccccc2c1=O	nt	i	i	i	i	38.0
C[C@H]1CCCCO[C@H](CN(C)S(=O)(=O)c2ccccc2)[C@@H](C)CN([C@@H](C)CO)C(=O)c2cc(NC(=O)Nc3ccc(F)cc3)ccc2O1	i	nt	nt	nt	i	nt
COc1cc(/C=C2\SC(=O)N(Cc3ccc(Cl)cc3)C2=O)cc([N+](=O)[O-])c1O	nt	24	nt	nt	i	nt
O=C(C[C@@H]1C=C[C@@H](NC(=O)Nc2cc(F)ccc2F)[C@H](CO)O1)NCc1ccncn1	i	nt	nt	nt	i	nt
Cc1cccc(NC(=O)COC(=O)c2cccc(S(=O)(=O)N3CCCCCC3)c2)c1	i	10.5	i	i	i	nt
CN(C)CC(=O)Nc1ccc2c(c1)[C@H]1C[C@@H](CC(=O)NCc3ccccc3)O[C@H](CO)[C@H]1O2	i	nt	nt	nt	i	nt
CCCS(=O)(=O)NC(=O)C1(C)CCN(C(=O)c2ccco2)C1 (stereo unspecified)	i	i	nt	nt	11	nt
CC(C)c1cn(CC[C@H]2CC[C@H](NC(=O)C3CCOCC3)[C@@H](CO)O2)nn1	nt	nt	nt	nt	i	nt
Cc1scc(C(=O)N2CCN(c3ccc(Cl)cc3)CC2)c1C	i	i	i	i	11	i
COc1ccc(C(=O)Nc2ccc3c(c2)C(=O)c2ccccc2C3=O)cc1OC	nt	i	i	i	nt	i
CCCNC(=O)N1C[C@H](O)COC[C@H]2O[C@H](CC(=O)NCc3ccc(Cl)c(Cl)c3)CC[C@@H]21	i	nt	nt	nt	i	nt
C[C@@H]1CN([C@@H](C)CO)C(=O)Cc2cc(NC(=O)CCN3CCOCC3)ccc2O[C@@H]1CN(C)S(=O)(=O)c1ccc(F)cc1	i	nt	nt	nt	i	nt
C[C@H](O)C#Cc1cnc2c(c1)C(=O)N([C@H](C)CO)C[C@H](C)[C@@H](CN(C)C(=O)CN1CCOCC1)O2	i	nt	nt	nt	i	nt
C[C@@H]1CN([C@H](C)CO)C(=O)c2cccc(NC(=O)c3ccncc3)c2O[C@@H]1CN(C)CC1CC1	i	nt	nt	nt	i	nt
CC(C)NC(=O)N[C@H]1C=C[C@@H](CC(=O)NCCCN(C)C)O[C@H]1CO	i	nt	nt	nt	i	nt
Cc1cccc(CN2C(=O)c3ccccc3Sc3ccc(C(=O)O)cc32)c1	i	i	i	i	i	i
O=C1CSC(c2ccccc2)N1c1ccc(-c2ccccc2)cc1 (stereo unspecified)	i	nt	nt	nt	i	nt
CNC[C@@H]1Oc2ncc(C#CC3(O)CCCC3)cc2C(=O)N([C@@H](C)CO)C[C@H]1C	i	nt	nt	nt	i	nt
O=C(NCCN1CCCC1)c1ccccc1Cl	i	i	i	i	i	i
O=C1NC(=Nc2ccccc2Cl)S/C1=C\c1cccc([N+](=O)[O-])c1O	i	21.4	i	i	i	i
COc1ccc(NC(=O)Nc2ccc3c(c2)C(=O)N([C@H](C)CO)C[C@H](C)[C@@H](CN(C)S(=O)(=O)c2ccc(OC)cc2)O3)cc1	i	9.4	i	i	i	nt
Cc1ccc(N(C(=O)CNC(=O)c2ccco2)C(C(=O)NC2CCCCC2)c2cccnc2)cc1C (stereo unspecified)	i	i	i	i	i	i
O=C(CNC(=O)c1ccccc1Br)N/N=C/c1ccc(O)cc1	nt	i	i	i	12.7	i
COc1ccccc1/C=C1/C(=O)N(c2ccccc2)N=C1C	i	i	i	i	i	58
CC[n+]1c(-c2ccccc2)c2cc(N)ccc2c2ccc(N)cc21	nt	15	nt	nt	i	nt
SMILES	Mtb BioA inh	FadD28 FP inh	Rv3671c inh	Mtb UGM inh	TcdB inh	RecA splice inh
CCNC(=O)C[C@H]1CC[C@@H]2[C@H](COc3ccc(NC(C)=O)cc3C(=O)N2C)O1	i	nt	nt	nt	11.6	nt
CCN(CC)CCOc1ncnc2c1oc1ccccc12	i	i	i	i	nt	i
CCOC(=O)/C(=N/Nc1ccc(Br)cc1)N1CC(C)OC(C)C1 (stereo unspecified)	nt	i	nt	nt	34	nt
COc1ccccc1/C=N/NC(=O)CO	nt	i	i	i	i	i
CC1=C(C)/C(=N\OS(=O)(=O)c2ccccc2)C=CC1=O	i	i	i	i	i	41.4
C[C@H](CO)N1C[C@H](C)[C@H](CN(C)C(=O)Nc2ccc(F)cc2)Oc2ncc(C#Cc3cccc(F)c3)cc2C1=O	i	nt	nt	nt	nt	nt
O=S(=O)(Nc1cccnc1)c1cccc(C(F)(F)F)c1	nt	i	i	i	nt	i
CCCSC1=N/C(=C\C=C\c2ccco2)C(=O)S1	nt	15	i	i	nt	i
COc1ccc(/C=N/n2c(-c3cc(C)[nH]n3)n[nH]c2=S)cc1OC	i	i	i	i	10.7	i
CCC(=O)Nc1ccc2c(c1)OC[C@@H](C)N(C(=O)NC(C)C)C[C@H](C)[C@H](OC)CN(C)C2=O	i	nt	nt	nt	14.5	nt
CO[C@H]1CN(C)C(=O)c2ccc(NC(=O)Nc3c(C)noc3C)cc2OC[C@H](C)N(C)C[C@H]1C	i	nt	nt	nt	i	nt
COc1ccccc1NC(=O)N[C@@H]1CC[C@H](CC(=O)N[C@@H](C)c2ccccc2)O[C@@H]1CO	i	nt	nt	nt	i	nt
CN1/C(=C\C=C(C#N)C#N)C(C)(C)c2ccccc21	i	i	i	72	i	i
CCOC(=O)Cc1cc(=O)n2[nH]c(-c3ccccc3)cc2n1	i	i	i	i	i	nt
CCC(CC)NC(=O)Nc1cccc(C)c1C	nt	i	i	i	i	i
CCCCCCCCCCCCCCCC[n+]1cccc(C(=O)N(CC)CC)c1	i	13.7	i	i	i	i
COc1ccc(C(=O)N2c3ccccc3C=CC2C#N)cc1 (stereo unspecified)	nt	i	i	i	i	i
C/C=C/c1ccc([C@H]2[C@@H](CO)N(Cc3cncnc3)C23CN(C(C)=O)C3)cc1	nt	nt	nt	nt	i	nt
CCN1C(=O)c2ccc(-c3nc4ccccc4c(=O)o3)cc2C1=O	i	i	i	i	i	i
Cc1ccc(-n2nc(C)c3c2OC(N)=C(C#N)C3c2ccc(F)cc2)cc1 (stereo unspecified)	i	i	i	i	nt	60.0
O=C(c1ccc2c(c1)N(Cc1ccccc1F)C(=O)c1ccccc1S2)N1CCOCC1	nt	nt	i	i	10	i
COc1cc(NS(=O)(=O)c2ccc(Nc3nc(-c4ccccn4)cs3)cc2)nc(OC)n1	nt	i	i	i	i	i
CN(C)Cc1cn(CC[C@H]2CC[C@@H](NS(=O)(=O)c3ccc(-c4ccccc4)cc3)[C@@H](CO)O2)nn1	i	nt	nt	nt	i	nt
